According to PubChem BioAssay AID2240 (Broad Institute, 2010):
The campaign covered roughly 37,000 compounds. About 100 (0.27%) were called active. Cut-off read from the data, not from the text of the source: active = inhibition above about 85%; inconclusive = no clear call, values can overlap the other calls; inactive = below about 68%. The entries come from a sample that favours actives as a whole.

Experiment: inhibitors of MITF, primary screen, MITF inhibitor project, cell-based, luminescence (AID 2240);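 note: human melanocyte line stably carrying TRPM1 promoter luciferase reporter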
Conditions: TRPM1 promoter luciferase, 24 h, stronger effect = higher value, concentration not given here
With `COc1ccc(CN(C)C[C@H]2Oc3ccc(NC(=O)CCN4CCOCC4)cc3C(=O)N([C@@H](C)CO)C[C@H]2C)cc1` the inhibition was 9.34% (inactive). For `Cc1scc(C(=O)NCCc2ccc(S(N)(=O)=O)cc2)c1-c1ccccc1`, the inhibition was 5.94% (inactive). For `Cc1ccc(S(=O)(=O)N(C)C[C@H]2Oc3c(NS(=O)(=O)c4ccc(Cl)cc4)cccc3C(=O)N([C@H](C)CO)C[C@@H]2C)cc1`, the inhibition was 0.159% (inactive). In the case of `CN(C)c1ccc(NC(=O)CN(C)S(=O)(=O)c2ccc(Br)cc2)cc1`, the inhibition was -8.87% (inactive). For `C/C=C(/C)C(=O)O[C@H]1CC(C)(C)C[C@H]2C3=CCC4[C@@]5(C)CC[C@H](O[C@@H]6O[C@H](C(=O)O)[C@@H](O[C@@H]7O[C@H](CO)[C@H](O)[C@H](O)[C@H]7O[C@@H]7O[C@H](CO)[C@@H](O)[C@H](O)[C@H]7O)[C@H](O)[C@H]6O[C@@H]6O[C@@H](C)[C@H](O)[C@@H](O)[C@H]6O)C(C)(C)C5CC[C@@]4(C)[C@]3(C)[C@@H](OC(C)=O)[C@@H](O)[C@@]12COC(C)=O` (some centres not stated), the inhibition was 50.5% (inactive). With `C[C@@H]1CCCCO[C@@H](CN(C)C(=O)Nc2cccc3ccccc23)[C@@H](C)CN([C@H](C)CO)C(=O)c2cc(NS(C)(=O)=O)ccc2O1` the inhibition was -18.2% (inactive). In the case of `Cc1cccc(C)c1NC(=O)C(C)N(c1ccc(Cl)cc1)S(C)(=O)=O` (configuration not stated), the inhibition was -20.7% (inactive). In the case of `C[C@H](CO)N1C[C@H](C)[C@H](CN(C)C(=O)Nc2cccc3ccccc23)Oc2ccc(NS(C)(=O)=O)cc2C1=O`, the inhibition was 4.6% (inactive). In the case of `COc1ccccc1NC(=O)C1=C(C)Nc2nnnn2C1c1ccccc1OCc1ccccc1` (configuration not stated), the inhibition was 41.2% (inactive). For `C[C@H](CO)N1C[C@H](C)[C@H](CN(C)CC2CC2)Oc2ccc(NC(=O)c3ccncc3)cc2C1=O`, the inhibition was -11.7% (inactive). In the case of `C[C@H](CO)N1C[C@H](C)[C@H](CN(C)S(=O)(=O)c2cn(C)cn2)Oc2ccc(NS(=O)(=O)c3ccccc3)cc2C1=O`, the inhibition was -1.93% (inactive). With `Cc1nn(CC(=O)NCc2ccccn2)c(C)c1[N+](=O)[O-]` the inhibition was -12.3% (inactive). In the case of `COc1ccccc1NC(=O)CSc1ncc(-c2ccccc2)nn1`, the inhibition was -3.76% (inactive). In the case of `O=[N+]([O-])c1ccccc1-c1ccc(CN2CCN3CCCC3C2C2CCCCC2)o1` (configuration not stated), the inhibition was -7.52% (inactive). In the case of `Cc1cc(C(=O)Nc2cccc3c2O[C@@H](CN(C)C(=O)Nc2ccc(F)cc2)[C@H](C)CN([C@@H](C)CO)C3=O)n(C)n1`, the inhibition was -3.61% (inactive). In the case of `Cc1cc(C)c(C)c(Oc2coc3cc(OCC(=O)Nc4ccccc4Cl)ccc3c2=O)c1`, the inhibition was -3.54% (inactive). In the case of `C[C@@H]1CN([C@H](C)CO)C(=O)c2cc(NC(=O)CCCCCC(=O)Nc3ccccc3N)ccc2O[C@H]1CN(C)C(=O)Nc1ccc(C(F)(F)F)cc1`, the inhibition was 1.03% (inactive). For `C[C@H]1CN([C@@H](C)CO)C(=O)c2cc(NC(=O)c3ccncc3)ccc2O[C@H]1CN(C)Cc1ccc(C(=O)Nc2ccccc2N)cc1`, the inhibition was 20.5% (inactive). In the case of `Cc1ccc(-c2nnc(SCC(=O)Nc3ccccc3OC(F)F)o2)cc1`, the inhibition was -24.6% (inactive). For `CCCCn1c(O)c(C#N)c(C)cc1=O`, the inhibition was -16.6% (inactive). With `CC(C)NC(=O)Nc1ccc2c(c1)C(=O)N([C@H](C)CO)C[C@H](C)[C@@H](CN(C)CC1CCCCC1)OCCCC[C@@H](C)O2` the inhibition was 0.663% (inactive). For `CCOC(=O)Cc1csc(NC(=O)c2sc3cccc(F)c3c2Cl)n1`, the inhibition was 57.6% (inactive). In the case of `CCN(c1ccccc1)S(=O)(=O)c1ccc(C)cc1`, the inhibition was 12.9% (inactive). In the case of `COc1ccc(S(=O)(=O)N(C)C[C@@H]2Oc3ccc(NS(=O)(=O)c4cn(C)cn4)cc3C(=O)N([C@@H](C)CO)C[C@@H]2C)cc1`, the inhibition was -3.33% (inactive). In the case of `C[C@@H]1CN([C@@H](C)CO)C(=O)c2cc(NC(=O)CCN3CCOCC3)ccc2O[C@@H]1CN(C)S(=O)(=O)c1ccccc1`, the inhibition was -5.16% (inactive). For `C[C@@H]1CN([C@H](C)CO)C(=O)c2cccc(NS(=O)(=O)c3ccc(Cl)cc3)c2O[C@@H]1CN(C)C(=O)Nc1cccc2ccccc12`, the inhibition was 38.8% (inactive). For `Cc1cc(C)c(NC(=O)CSc2nnc(-c3ccccc3)n2-c2ccc(F)cc2)c(C)c1`, the inhibition was 15.6% (inactive). With `C[C@@H]1CN([C@@H](C)CO)C(=O)c2cc(NC(=O)C3CCCCC3)ccc2O[C@@H]1CN(C)Cc1ccc(C(=O)O)cc1` the inhibition was 1.31% (inactive). With `O=C(c1ccc(NCc2cccnc2)c([N+](=O)[O-])c1)N1CCCCC1` the inhibition was 6.72% (inactive). With `C[C@@H]1CCCCO[C@@H](CN(C)Cc2ccncc2)[C@@H](C)CN([C@H](C)CO)C(=O)c2cc(NS(=O)(=O)c3cccs3)ccc2O1` the inhibition was -6.77% (inactive). For `COc1cc(CO)cc(Cl)c1OCc1cccc([N+](=O)[O-])c1`, the inhibition was -30.9% (inactive). In the case of `O=C(CSc1nc2ccccc2s1)c1cc2ccccc2oc1=O`, the inhibition was -18% (inactive). For `C[C@H]1CN([C@@H](C)CO)C(=O)Cc2cc(NC(=O)Nc3ccc(F)cc3)ccc2O[C@H]1CN(C)C(=O)Nc1ccc(C(F)(F)F)cc1`, the inhibition was -15.8% (inactive). For `O=C(CSc1nnc2n1CCCN2)c1ccccc1`, the inhibition was -27.2% (inactive). In the case of `Cc1ccc(C)c(NC(=O)CCC(=O)O)c1`, the inhibition was -5.62% (inactive). With `O=C(O)c1cccc(S(=O)(=O)Nc2ccc(O)cc2Sc2nc3ccccc3s2)c1` the inhibition was 7.04% (inactive). With `Cc1ccc(S(=O)(=O)Nc2cccc3c2O[C@H](CN(C)S(=O)(=O)c2cn(C)cn2)[C@H](C)CN([C@H](C)CO)C3=O)cc1` the inhibition was 0.736% (inactive). With `C[C@@H]1CN([C@H](C)CO)C(=O)Cc2cc(NC(=O)Nc3ccc(C(F)(F)F)cc3)ccc2O[C@H]1CN(C)Cc1ccc(-c2ccccc2)cc1` the inhibition was -11.6% (inactive). For `CN(CC(=O)Nc1ccc(Br)cc1)S(=O)(=O)c1ccc2ccccc2c1`, the inhibition was 11% (inactive). In the case of `COc1ccc(S(=O)(=O)Nc2ccc3c(c2)C(=O)N([C@@H](C)CO)C[C@@H](C)[C@@H](CN(C)S(C)(=O)=O)O3)cc1`, the inhibition was 2.87% (inactive). With `Cc1ccc(-c2nnc(Nc3ccc(C(=O)N(C)C)cc3)c3ccccc23)cc1S(N)(=O)=O` the inhibition was -20.2% (inactive). With `C[C@H]1CN([C@@H](C)CO)C(=O)c2cccc(NC(=O)Nc3cccc4ccccc34)c2O[C@@H]1CN(C)C(=O)NC1CCCCC1` the inhibition was 0.565% (inactive). With `O=C(CSc1nnc2c(n1)[nH]c1ccccc12)Nc1cccc(C(F)(F)F)c1` the inhibition was 63.8% (inactive). In the case of `O=C(NCc1ccco1)c1cc(-c2cccnc2)nc2ccc(Cl)cc12`, the inhibition was -14.7% (inactive). In the case of `COc1ccc(NC(=O)Nc2ccc3c(c2)CC(=O)N([C@@H](C)CO)C[C@H](C)[C@@H](CN(C)CC2CCCCC2)O3)cc1`, the inhibition was -0.386% (inactive). For `C[C@@H]1CN([C@H](C)CO)C(=O)Cc2cc(NC(=O)Nc3ccc4c(c3)OCO4)ccc2O[C@@H]1CN(C)C(=O)Nc1ccccc1`, the inhibition was 8.24% (inactive). For `C[C@H]1CN([C@@H](C)CO)C(=O)Cc2cc(NS(C)(=O)=O)ccc2O[C@@H]1CN(C)CC1CC1`, the inhibition was -11.8% (inactive). In the case of `C[C@@H]1CN([C@H](C)CO)C(=O)Cc2cc(NC(=O)NC3CCCCC3)ccc2O[C@H]1CN(C)S(=O)(=O)c1ccc(Cl)cc1`, the inhibition was -10.5% (inactive). In the case of `COc1ccc(S(=O)(=O)Nc2cccc3c2O[C@H](CN(C)C(=O)Nc2cccc4ccccc24)[C@H](C)CN([C@@H](C)CO)C3=O)cc1`, the inhibition was 4.99% (inactive). With `O=C(OC1=CC(=O)c2cccc3cccc1c23)c1ccccc1` the inhibition was 26.1% (inactive). For `C[C@H](CO)N1C[C@H](C)[C@H](CN(C)C(=O)Nc2ccccc2)Oc2c(NC(=O)Nc3ccc(C(F)(F)F)cc3)cccc2C1=O`, the inhibition was 21.9% (inactive). For `CCCC1CCC(c2ccc(OC(=O)c3ccco3)cc2)CC1` (configuration not stated), the inhibition was -3.57% (inactive). With `O=C(Oc1ccc(Br)cc1)c1ccco1` the inhibition was 16.8% (inactive). For `COc1ccc(NC(=O)Nc2ccc3c(c2)CC(=O)N([C@@H](C)CO)C[C@H](C)[C@@H](CN(C)Cc2ccc4c(c2)OCO4)O3)cc1`, the inhibition was -13.4% (inactive). With `C[C@H]1CN([C@@H](C)CO)C(=O)Cc2cc(NS(=O)(=O)c3cccs3)ccc2O[C@@H]1CN(C)S(=O)(=O)c1cn(C)cn1` the inhibition was -7.83% (inactive). With `Cc1ccc(NC(=O)c2cccc(N(C)C)c2)cc1NC(=O)c1ccc(O)cc1` the inhibition was -40.4% (inactive). For `C[C@@H]1CCCCO[C@H](CN(C)C(=O)NC2CCCCC2)[C@@H](C)CN([C@H](C)CO)C(=O)c2cc(NS(=O)(=O)c3ccc(F)cc3)ccc2O1`, the inhibition was 0.476% (inactive). For `CNC[C@H]1Oc2ccc(NC(=O)C3CCCCC3)cc2C(=O)N([C@H](C)CO)C[C@@H]1C`, the inhibition was 4.94% (inactive). In the case of `CNC[C@@H]1Oc2c(NC(=O)Nc3ccc(OC)cc3)cccc2C(=O)N([C@@H](C)CO)C[C@@H]1C`, the inhibition was -2.63% (inactive). For `C[C@@H]1CN([C@H](C)CO)C(=O)c2cccc(N(C)C)c2O[C@H]1CN(C)S(=O)(=O)c1cn(C)cn1`, the inhibition was 8.04% (inactive). For `COc1ccc(NC(=O)Nc2cccc3c2O[C@@H](CN(C)S(=O)(=O)c2cn(C)cn2)[C@H](C)CN([C@@H](C)CO)C3=O)cc1`, the inhibition was -11.4% (inactive). With `COc1ccc(S(=O)(=O)N(C)C[C@H]2Oc3ccc(NC(=O)C4CC4)cc3CC(=O)N([C@@H](C)CO)C[C@@H]2C)cc1` the inhibition was -12.4% (inactive). With `O=C1Cc2ccc(F)cc2CC1C1=Cc2ccc(F)cc2CC1` (configuration not stated) the inhibition was 5.98% (inactive). For `C[C@H]1CN([C@@H](C)CO)C(=O)Cc2cc(NC(=O)C3CC3)ccc2O[C@H]1CN(C)C(=O)Nc1ccc(C(F)(F)F)cc1`, the inhibition was -4.89% (inactive). With `O=C(CCn1nc(-c2ccc(Cl)cc2)c2ccccc2c1=O)Nc1ccc(Br)cc1` the inhibition was -0.695% (inactive). In the case of `O=C(CSc1nnc(-c2ccc(Br)cc2)o1)Nc1ccc2ccccc2c1`, the inhibition was -4.41% (inactive). For `C[C@H](CO)N1C[C@H](C)[C@H](CN(C)C(=O)Nc2ccc(C(F)(F)F)cc2)Oc2ccc(NC(=O)Nc3ccccc3)cc2C1=O`, the inhibition was 43% (inactive).
